# Experimental data: PubChem BioAssay AID1434 (Sanford-Burnham Center for Chemical Genomics, 2008)
# Screen size: about 220,000 compounds; about 1,600 (0.73%) were called active.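 Rule for the calls: active = mean inhibition across duplicate retests at 20 µM reaching about 50% (limit read from the data); inactive = the rest, inconclusive results apart.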 The entries come from a sample that favours actives as a whole.
# Molecular target: Runt-related transcription factor 1 (Homo sapiens) + Core-binding factor subunit beta (Homo sapiens) (UniProt Q01196+Q13951)
# Sequence (Q01196 whole entry, looked up, the tested form may be a part): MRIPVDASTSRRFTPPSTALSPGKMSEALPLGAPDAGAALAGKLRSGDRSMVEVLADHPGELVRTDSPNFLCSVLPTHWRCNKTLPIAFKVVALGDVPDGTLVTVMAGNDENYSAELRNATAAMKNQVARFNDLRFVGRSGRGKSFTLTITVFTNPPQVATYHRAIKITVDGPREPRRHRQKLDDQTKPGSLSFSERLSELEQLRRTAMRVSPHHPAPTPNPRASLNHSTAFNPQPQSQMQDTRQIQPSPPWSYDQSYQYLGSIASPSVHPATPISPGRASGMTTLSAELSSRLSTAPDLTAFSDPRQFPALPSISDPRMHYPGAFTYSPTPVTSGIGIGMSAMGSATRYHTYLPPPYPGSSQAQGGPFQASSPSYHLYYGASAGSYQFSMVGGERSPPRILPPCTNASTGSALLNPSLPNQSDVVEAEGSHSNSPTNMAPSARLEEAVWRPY
# Sequence (Q13951 whole entry, looked up, the tested form may be a part): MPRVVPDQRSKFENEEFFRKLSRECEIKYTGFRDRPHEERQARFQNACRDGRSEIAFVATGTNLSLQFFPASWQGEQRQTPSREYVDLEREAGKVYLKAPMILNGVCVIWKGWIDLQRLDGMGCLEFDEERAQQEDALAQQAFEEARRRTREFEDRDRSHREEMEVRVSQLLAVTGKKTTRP
# Assay: disruptors of Runt domain/CBFb-SMMHC interaction – biochemical, FRET, Cerulean-Runt, Venus-CBFb-SMMHC, uHTS, primary screen (AID 1434);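 note: 0% = DMSO wells and 100% = wells with excess untagged CBFb-SMMHC; inhibitors lower the FRET ratio by blocking Runt binding to CBFb-SMMHC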
# Conditions: Cerulean-Runt/Venus-CBFb-SMMHC FRET ratio 530/480, 1 h, at 20 µM, stronger effect = higher value
SMILES,inhibition,inhibition (retest duplicate average)
CCC1=C(C(=O)OC)C(c2cc(OC)ccc2OC)C(C#N)=C(N)O1 (configuration not stated),-8.1% (inactive),
CCCCN(CCCC)CC(O)Cn1c2ccccc2c(=O)c2ccccc21 (configuration not stated),81% (active),70.6%
CC(C)(C)OC(=O)c1c(N)n(CCCN2CCCC2=O)c2nc3ccccc3nc12,124% (active),142%
CCCNC(=O)N1CCN(C(=O)NCCC)CC1,2.1% (inactive),
CCc1ccc(CNC(=O)C2CC(=O)N(CCc3ccc(C)cc3)C2)cc1 (configuration not stated),-1.7% (inactive),
COc1ccc(C2C(C#N)=C(N)Oc3cc(N)ccc32)cc1OC (configuration not stated),102% (active),108%
COc1cccc(/C=C/c2ccc3ccccc3n2)c1OC(C)=O,-3.2% (inactive),
COc1ccc(N2CCN(C(=O)CSc3nc4cc(OC)c(OC)cc4cc3C#N)CC2)cc1,9.4% (inactive),
Cc1cc(C)c2nc(N3CCCC3)c(C#N)cc2c1,65% (active),86.1%
CN(C(=O)CSc1nnc(-c2c[nH]c3ccccc23)o1)C1CCS(=O)(=O)C1 (configuration not stated),2.4% (inactive),
COc1ccccc1N1N=C(c2cccs2)CC1c1ccccc1 (configuration not stated),48% (inactive),
CCOC(=O)c1oc2c(CN3CCN(CCO)CC3)c(O)c(CC)cc2c(=O)c1-c1nc2ccccc2s1,47.8% (inactive),
O=[N+]([O-])c1ccc2c(c1)C(N1CCOCC1)/C(=C/C1(O)CCCCC1)O2 (configuration not stated),-4.2% (inactive),
O=C1CC2(CC(c3ccc(Cl)cc3)=NO2)C(=O)N1c1ccccc1 (configuration not stated),2.6% (inactive),
CCOc1ccccc1C1C(C(=O)OC)=CN(C)C=C1C(=O)OC,42% (inactive),
Cc1cc(C)nc(SCc2cn3c(C)cc(C)nc3n2)n1,-4% (inactive),
CCCC(=O)Nc1nnc(-c2ccccc2)o1,0.5% (inactive),
COc1ccc(O[C@H]2C=C[C@@H](c3ccccc3)O[C@@H]2CO/N=C/C[C@@H]2C=C[C@H](OC(C)=O)[C@@H](COC(C)=O)O2)cc1,-12.9% (inactive),
CNC(=O)C(NC(=O)c1ccccc1)=C(C)C,-2.9% (inactive),
O=C(CNC(=O)OCc1ccccc1)Oc1cc2oc(=O)cc(-c3ccccc3)c2cc1Cl,78.7% (active),71.5%
COc1ccc(C(C(=O)NC2CCCCC2)N(C(=O)CCl)c2ccccc2Cl)cc1 (configuration not stated),-1.2% (inactive),
COCCn1c(=O)[nH]c2cc(C(=O)NCc3cccnc3)ccc2c1=O,-3.4% (inactive),
CCc1ccc(NC(=O)Nc2ccncc2)cc1,-0.3% (inactive),
CCOc1ccc2nc(N3CCCN(C(=O)Nc4ccccc4C)CC3)c(C#N)cc2c1,61.6% (active),71.5%

SMILES,inhibition,inhibition (retest duplicate average)
CC(C)OCCCNC(=O)c1cc(Sc2ccc(F)cc2)nc2ccccc12,0.5% (inactive),
CC(C)Cn1c(CCC(=O)O)ccc1-c1cccs1,179% (active),134%
CCN(CC)CCC(c1cc(OC)c(OC)c(OC)c1)c1c(OC)cc(OC)c2c(-c3ccccc3)cc(=O)oc12 (configuration not stated),1.1% (inactive),
Cc1cc(=O)[nH]c(N/N=C/c2ccc3c(c2)OCCO3)n1,-9.8% (inactive),
CCOC(=O)Cc1csc(NC(=O)COc2ccc3c(C)cc(=O)oc3c2)n1,-11.5% (inactive),
C/C(N)=C(/C#N)C(=O)COC(=O)CNS(=O)(=O)c1ccc(C)cc1,-1.2% (inactive),
Cn1c(CO)cnc1SCc1ccccc1,3.5% (inactive),
COCc1ccc(C(=O)N2CCc3c([nH]c4ccccc34)C2c2ccccn2)s1 (configuration not stated),2.3% (inactive),
Cc1c(Cc2ccccc2)c(=O)oc2cc(OCC(N)=O)ccc12,2.5% (inactive),
Cc1ccc(Nc2nc(N)nc(CN3CCN(Cc4ccccc4)CC3)n2)cc1Cl,1.7% (inactive),
N/C(=N\OC(=O)CC1CCCCC1)c1ccccc1,3.7% (inactive),
Cc1cc(C#N)c(SCC(N)=O)nc1-c1ccc(F)cc1,14.7% (inactive),
Cc1cc(C)n(C(=O)CCNC(=O)c2ccccc2Cl)n1,8.8% (inactive),
COC(=O)COc1ccc2oc(=O)cc(C)c2c1,0.6% (inactive),
O=C(O)CCCCCCCCCC[n+]1ccccc1,-2.3% (inactive),
COc1ccc(CCNC(=O)Cn2c(=O)n(CC3CCCO3)c(=O)c3ccccc32)cc1OC (configuration not stated),-0.7% (inactive),
CCCn1c(N)c(C(=O)CSc2nnc(-c3cccnc3)n2-c2ccc(C)cc2C)c(=O)[nH]c1=O,0.2% (inactive),
Nc1cccc(-c2cc(-c3ccccc3)nc(-c3cccc(N)c3)n2)c1,1.4% (inactive),
COc1ccc(CCN=C2SCC(=O)N2Cc2ccccc2)cc1OC,-0.6% (inactive),
Cc1cc(C)n(CC(C)NCc2c(C(=O)N3CCOCC3)nc3c(C)cccn23)n1 (configuration not stated),-0.8% (inactive),
NC(=O)COc1ccc2c3c(c(=O)oc2c1)CCCCC3,-10.6% (inactive),
CCCN1C2=C(C(=O)CCC2)C(c2ccc(O)c(Br)c2)C2=C1CCCC2=O,118% (active),118%
COc1ccc(-c2cc3ccc(OCc4nn[nH]n4)cc3oc2=O)cc1,16.9% (inactive),
CC(C)Oc1c(Br)cc(Br)cc1/C=N/NC(N)=S,-0.8% (inactive),

SMILES,inhibition,inhibition (retest duplicate average)
O=C(CNC(=O)c1ccc(-c2ccccc2)cc1)OCc1ccc(Cl)cc1,-1.6% (inactive),
FC(F)(F)c1ccc(-n2cn[nH]c2=S)cc1,3.3% (inactive),
COC(=O)/C=C\C(=O)Nc1cccc([N+](=O)[O-])c1,56% (active),62.5%
CCN(CC)C(=O)c1sc2nc(-c3ccccc3)ccc2c1N,15.5% (inactive),
Cc1[nH]c2ccccc2c1/C=N/NC(=O)CNC(=O)c1ccc2c(c1)OCO2,1.7% (inactive),
Cc1nn(C)c(C)c1S(=O)(=O)N1CCC(CO)(Cc2ccc(Cl)cc2)CC1,2.4% (inactive),
Cc1cc2nc(C(F)(F)F)cc(-c3cccs3)n2n1,-2.5% (inactive),
COc1ccc(-n2c(C)nn(CC3CC3)c2=O)cc1,-6% (inactive),
CCC(C)NC(=O)c1c(N)n(/N=C/c2cccs2)c2nc3ccccc3nc12 (configuration not stated),-0.5% (inactive),
CSc1nnc(-c2ccncc2)n1CCCN1CCCC1=O,5.9% (inactive),
CCOC(=O)C1CCN(CCC(=O)Nc2cccc(C)c2)CC1,0.1% (inactive),
COc1ccc2nc(N3CCCC(O)C3)c(C#N)cc2c1 (configuration not stated),65% (active),72.9%
CC(=O)c1c(C)[nH]c(C(=O)OCC(=O)Nc2cc(S(=O)(=O)N3CCCCC3)ccc2C)c1C,-9.5% (inactive),
N#Cc1c(C(F)(F)F)cc(-c2ccc(Cl)cc2)nc1SCC(=O)O,0.8% (inactive),
Cc1cc(C)c2nc3nc(C)cc(C)c3c(N)c2c1,60.1% (active),71.5%
Nc1nc(Nc2ccccc2)nc(NCCO)c1[N+](=O)[O-],0.8% (inactive),
O=C(Nc1nccs1)c1cc(S(=O)(=O)N2CCOCC2)c(Cl)cc1Cl,-1% (inactive),
CCC(C)(C)n1nnnc1C(c1cccs1)N1CCN(Cc2ccccc2)CC1 (configuration not stated),3.1% (inactive),
CNc1[nH]ncc1[N+](=O)[O-],7.1% (inactive),
COc1ccc(CNC(=O)c2cc3c(=O)n4ccccc4nc3n(CC3CCCO3)c2=N)cc1 (configuration not stated),92.1% (active),159%
Nc1c(C(=O)c2cccs2)sc2nsc(SCCN3CCCCC3)c12,-179% (inactive),
CSc1nc(N)c(C#N)c(-c2ccccc2Cl)c1C#N,2% (inactive),
CCCCN1C(=O)/C(=C/C=C2/C=Cc3ccccc3N2CC)SC1=S,-1.7% (inactive),
CC(Sc1nc2ccccc2c(=O)n1Cc1ccco1)C(=O)c1ccccc1 (configuration not stated),2.5% (inactive),

SMILES,inhibition,inhibition (retest duplicate average)
COc1ccccc1-c1c(C#N)c(N)nc2c1CCC2,61.7% (active),60.2%
Cc1cccn2c(=O)c3cc(C#N)c(=O)n(CCCN4CCOCC4)c3nc12,61.6% (active),71.6%
CCn1c(=N)c(C(=O)NCCCOC)cc2c(=O)n3cccc(C)c3nc21,58.1% (active),72.9%
CC(C)NC(=O)C(=O)NCCCOC(C)C,-0.3% (inactive),
O=C(CN1CCc2ccccc21)NC(c1ccccc1)c1ccccc1,-0.8% (inactive),
COc1ccc(OCCNS(=O)(=O)Cc2ccccc2)cc1,2.9% (inactive),
CN1CCN(Cc2c(O)ccc3c2oc(=O)c2ccccc23)CC1,-13.8% (inactive),
CS(=O)(=O)N(CC(O)Cn1c2ccccc2c2ccccc21)c1cccc2ccccc12 (configuration not stated),1.2% (inactive),
CCOC(=O)C1=C(c2ccccc2)NC(=S)NC1c1ccc(Cl)cc1 (configuration not stated),-1.3% (inactive),
COc1cc(/C=N/NC(=S)Nc2cccnc2)cc(OC)c1O,3% (inactive),
CC(C)=C1C2CCC1C1C(=O)N(NC(=O)c3ccco3)C(=O)C21 (configuration not stated),-1.2% (inactive),
Cc1ccc(-n2c(=O)c(C#N)cc3c(=O)n4ccccc4nc32)cc1C,58.7% (active),72.9%
COc1ccc(C2/C=C\CN(S(=O)(=O)c3cccs3)CC(=O)N2Cc2ccc(F)cc2)cc1 (configuration not stated),2.2% (inactive),
O=C(O)CC/C(=N\NC(=O)c1ccc(F)cc1)c1ccc(Br)cc1,-4.7% (inactive),
Cc1ccc(-c2nc3ccccc3[nH]c2=O)cc1,3.7% (inactive),
COc1cc(C(=O)NC(=S)NCc2ccco2)cc(OC)c1OC,1.1% (inactive),
Cc1ccccc1NC(=S)Nc1cccc([N+](=O)[O-])c1,5.7% (inactive),
CC(C)C1Nc2c(C(=O)O)cccc2C(Nc2ccccc2C(=O)O)C1(C)C (configuration not stated),-10% (inactive),
CN(C)CCCn1c(N)c(C#N)c2nc(C#N)c(C#N)nc21,78.7% (active),69.9%
CCN(CC)c1ccc2cc(C(N)=O)/c(=N\NC(=O)c3ccncc3)oc2c1,-128% (inactive),
COc1ccc(/C=N/NC(=O)c2cccc(C(F)(F)F)c2)cc1,1.4% (inactive),
CCc1ccc(C2C(C#N)=C(N)N(N(C)C)C3=C2C(=O)CCC3)s1 (configuration not stated),-11.9% (inactive),
CCOC(=O)NNc1cc(C(F)(F)F)ccn1,-0.5% (inactive),
